Activity calls are given as the source filed them. The calls were made as follows: active = hit-call score of the fitted dose curve at least 0.9, where 1 is the maximum; inactive = score below 0.9.
Experiments:
Conditions in all cases: mRNA level, 48 h; actives raise or lower the signal
[1] = read-out: Cytochrome P450 (CYP1A2), CYP1A2 (gene 1544); assay: LTEA_HepaRG_CYP1A2: Life Technologies and Expression Analysis (LTEA) Assay for Cytochrome P450 (CYP1A2) using HepaRG (AID 2283479)
In short: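 CYP1A2 transcript induction or loss, quantified by Fluidigm qRT-PCR against three housekeeping genes, was fitted bidirectionally against 0.5% DMSO controls. Human HepaRG cells received eight half-log concentrations from 100 uM over 48 h.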

[2] = read-out: cysteine-aspartic acid protease (CASP8), CASP8 (gene 841); assay: LTEA_HepaRG_CASP8: Life Technologies and Expression Analysis (LTEA) Assay for cysteine-aspartic acid protease (CASP8) using HepaRG (AID 2283480)
In short: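 Concentration-response in duplicate up to 100 uM (half-log steps, 0.5% DMSO) on differentiated HepaRG cultures for 48 h. Expression change of CASP8 mRNA is determined by TaqMan qRT-PCR with housekeeping-gene normalization.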

[3] = read-out: Cytochrome P450 (CYP2B6), CYP2B6 (gene 1555); assay: LTEA_HepaRG_CYP2B6: Life Technologies and Expression Analysis (LTEA) Assay for Cytochrome P450 (CYP2B6) using HepaRG (AID 2283481)
In short: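 HepaRG cells plated 48 h, switched to serum-free induction medium, then dosed 48 h (8 points, half-log from 100 uM, 0.5% DMSO). RNA isolated; CYP2B6 expression measured by qRT-PCR; gain or loss fitted relative to DMSO.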

[4] = read-out: Cytochrome P450 2C19 (Homo sapiens) (UniProt P33261); assay: LTEA_HepaRG_CYP2C19: Life Technologies and Expression Analysis (LTEA) Assay for CYP2C19 using HepaRG (AID 2283482)
In short: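 Transcript levels of CYP2C19 were quantified by qRT-PCR after HepaRG cells were treated for 48 hours with test chemicals up to 100 uM (eight half-log concentrations, 0.5% DMSO vehicle). Gain or loss of signal was fitted relative to DMSO.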

CYP2C8 (gene 1558) = assay: LTEA_HepaRG_CYP2C8: Life Technologies and Expression Analysis (LTEA) Assay for CYP2C8 using HepaRG (AID 2283483)
In short: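 This is a transcriptional endpoint in HepaRG cultures: 48 h exposure, highest concentration 100 uM. CYP2C8 mRNA is quantified by TaqMan qRT-PCR.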

CYP2C9 (gene 1559) = assay: LTEA_HepaRG_CYP2C9: Life Technologies and Expression Analysis (LTEA) Assay for CYP2C9 using HepaRG (AID 2283484)
In short: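 Eight-point concentration-response (highest 100 uM, half-log dilutions) in HepaRG cells for 48 h; CYP2C9 expression by qRT-PCR normalized to ACTB, GAPDH, POLR2A. Bidirectional fit, DMSO baseline.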

CYP2E1 (gene 1571) = assay: LTEA_HepaRG_CYP2E1: Life Technologies and Expression Analysis (LTEA) Assay for CYP2E1 using HepaRG (AID 2283485)
In short: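 Readout is qRT-PCR of CYP2E1 mRNA, normalized to three housekeeping genes and fitted bidirectionally against 0.5% DMSO. HepaRG cells were dosed 48 h at eight concentrations, highest 100 uM with half-log dilutions.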

CYP4A11 (gene 1579) = assay: LTEA_HepaRG_CYP4A11: Life Technologies and Expression Analysis (LTEA) Assay for CYP4A11 using HepaRG (AID 2283486)
In short: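 HepaRG, 48 h chem exposure, 8 conc (100 uM top, half-log), 0.5% DMSO vehicle; qRT-PCR readout, housekeeping-gene normalized; bidirectional curve fit vs DMSO baseline.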

[5] = read-out: Cytochrome P450 3A4 (Homo sapiens) (UniProt P08684); assay: LTEA_HepaRG_CYP3A4: Life Technologies and Expression Analysis (LTEA) Assay for CYP3A4 using HepaRG (AID 2283487)
In short: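 Differentiated HepaRG cells, plated 48 h, then dosed 48 h in serum-free induction medium with 0.5% DMSO, 8 half-log concentrations up to 100 uM, duplicate. CYP3A4 mRNA by qRT-PCR, normalized to ACTB/GAPDH/POLR2A; bidirectional fit versus DMSO.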

[6] = read-out: DNA damage-inducible transcript 3 (DDIT3), DDIT3 (gene 1649); assay: LTEA_HepaRG_DDIT3: Life Technologies and Expression Analysis (LTEA) Assay for DNA damage-inducible transcript 3 (DDIT3) using HepaRG (AID 2283488)
In short: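 Cells are human HepaRG liver cells treated for 48 h with eight half-log concentrations up to 100 uM in 0.5% DMSO. Transcript levels come from qRT-PCR normalized to three housekeeping genes, with activity fitted in both directions relative to vehicle.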

[7] = read-out: Pro-epidermal growth factor (Homo sapiens) (UniProt P01133); assay: LTEA_HepaRG_EGF: Life Technologies and Expression Analysis (LTEA) Assay for Epidermal growth factor (EGF) using HepaRG (AID 2283489)
In short: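 HepaRG, 48 h dosing, 100 uM top, half-log x8, 0.5% DMSO. Readout: TaqMan qRT-PCR (Fluidigm array), housekeeping-normalized. Gain or loss of signal fit vs DMSO.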

[8] = read-out: Early growth response protein 1 (EGR1) transcription factor, EGR1 (gene 1958); assay: LTEA_HepaRG_EGR1: Life Technologies and Expression Analysis (LTEA) Assay for Early growth response protein 1 (EGR1) transcription factor using HepaRG (AID 2283490)
In short: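 EGR1 expression change in human HepaRG after 48 h chemical exposure, assessed by housekeeping-normalized qRT-PCR; concentration-response up to 100 uM, fitted in both directions against DMSO controls.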

[9] = read-out: Ezrin (EZR), EZR (gene 7430); assay: LTEA_HepaRG_EZR: Life Technologies and Expression Analysis (LTEA) Assay for Ezrin (EZR) using HepaRG (AID 2283491)
In short: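 EZR transcript levels came from Fluidigm qRT-PCR and were normalized to three housekeeping genes after 48 h chemical exposure of HepaRG cells. Dosing used an 8-point half-log series with a 100 uM top concentration in 0.5% DMSO, tested in duplicate; both directions were fitted versus vehicle.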

[10] = read-out: Cytochrome P450 3A7 (Homo sapiens) (UniProt P24462); assay: LTEA_HepaRG_CYP3A7: Life Technologies and Expression Analysis (LTEA) Assay for CYP3A7 using HepaRG (AID 2283492)
In short: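 Human HepaRG liver cells, 48 h post-plating, switched to serum-free induction medium and exposed in duplicate for 48 h. Dosing: 100 uM top, half-log dilutions, 8 points, 0.5% DMSO vehicle. Read-out: CYP3A7 mRNA, gain or loss fitted against DMSO baseline.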

CYP3A5 (gene 1577) = assay: LTEA_HepaRG_CYP3A5: Life Technologies and Expression Analysis (LTEA) Assay for CYP3A5 using HepaRG (AID 2283493)
In short: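 Human HepaRG hepatic cells receive 48 h chemical treatment at eight concentrations (half-log steps from 100 uM) in 0.5% DMSO. Expression of CYP3A5 is quantified by Fluidigm qRT-PCR and normalized to three reference genes.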

[11] = read-out: Fatty Acid-Binding Protein 1 (FABP1), FABP1 (gene 2168); assay: LTEA_HepaRG_FABP1: Life Technologies and Expression Analysis (LTEA) Assay for Fatty Acid-Binding Protein 1 (FABP1) using HepaRG (AID 2283494)
In short: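 Values reflect bidirectional concentration-response fitting of FABP1 mRNA change against 0.5% DMSO controls. Human HepaRG cultures received eight half-log doses (top 100 uM) for 48 h; expression quantified by TaqMan qRT-PCR with housekeeping-gene normalization.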

[12] = read-out: Cytochrome P450 4A22 (Homo sapiens) (UniProt Q5TCH4); assay: LTEA_HepaRG_CYP4A22: Life Technologies and Expression Analysis (LTEA) Assay for Cytochrome P450 4A22 (CYP4A22) using HepaRG (AID 2283495)
In short: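 Readout is CYP4A22 transcript induction or loss, quantified by qRT-PCR and normalized to ACTB, GAPDH and POLR2A. Human HepaRG cells receive test chemicals for 48 h at eight half-log concentrations from 100 uM in 0.5% DMSO.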

[13] = read-out: Cytochrome P450 7A1 (Homo sapiens) (UniProt P22680); assay: LTEA_HepaRG_CYP7A1: Life Technologies and Expression Analysis (LTEA) Assay for Cytochrome P450 7A1 (CYP7A1) using HepaRG (AID 2283496)
In short: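 HepaRG, 48 h exposure, 8-pt half-log series from 100 uM, 0.5% DMSO vehicle, duplicates. Readout: TaqMan qRT-PCR mRNA vs three housekeeping genes; bidirectional curve fit against DMSO baseline.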

[14] = read-out: Glutathione S-Transferase (GSTA2), GSTA2 (gene 2939); assay: LTEA_HepaRG_GSTA2: Life Technologies and Expression Analysis (LTEA) Assay for Glutathione S-Transferase (GSTA2) using HepaRG (AID 2283497)
In short: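 Oxidative-stress marker GSTA2 is quantified by TaqMan qRT-PCR in HepaRG cultures treated 48 h across an eight-point range to 100 uM. Expression is normalized to endogenous controls and compared with 0.5% DMSO vehicle.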

[15] = read-out: Glutamate-cysteine ligase catalytic (GCLC), GCLC (gene 2729); assay: LTEA_HepaRG_GCLC: Life Technologies and Expression Analysis (LTEA) Assay for Glutamate-cysteine ligase catalytic (GCLC) using HepaRG (AID 2283498)
In short: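 Oxidative-stress marker GCLC is measured as mRNA change in human HepaRG liver cells after 48 h chemical treatment in 0.5% DMSO, eight concentrations from 100 uM. Activity is fitted bidirectionally against vehicle.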

Measured: outcome

Cytochrome P450 3A7 (Homo sapiens), sequence (P24462 whole entry, looked up): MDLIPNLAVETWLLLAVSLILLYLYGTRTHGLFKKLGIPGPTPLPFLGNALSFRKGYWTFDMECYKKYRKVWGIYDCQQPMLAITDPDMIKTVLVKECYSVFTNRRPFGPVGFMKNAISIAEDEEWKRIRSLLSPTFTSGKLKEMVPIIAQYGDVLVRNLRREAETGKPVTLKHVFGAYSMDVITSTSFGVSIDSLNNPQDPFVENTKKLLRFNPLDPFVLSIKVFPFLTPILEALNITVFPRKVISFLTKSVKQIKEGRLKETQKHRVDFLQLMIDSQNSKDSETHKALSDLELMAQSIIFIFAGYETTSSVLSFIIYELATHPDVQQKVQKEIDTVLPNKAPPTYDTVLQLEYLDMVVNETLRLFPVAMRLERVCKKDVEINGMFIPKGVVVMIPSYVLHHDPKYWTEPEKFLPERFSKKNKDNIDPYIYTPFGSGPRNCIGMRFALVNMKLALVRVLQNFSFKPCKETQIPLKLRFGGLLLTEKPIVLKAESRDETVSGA
Cytochrome P450 2C19 (Homo sapiens), sequence (P33261 whole entry, looked up): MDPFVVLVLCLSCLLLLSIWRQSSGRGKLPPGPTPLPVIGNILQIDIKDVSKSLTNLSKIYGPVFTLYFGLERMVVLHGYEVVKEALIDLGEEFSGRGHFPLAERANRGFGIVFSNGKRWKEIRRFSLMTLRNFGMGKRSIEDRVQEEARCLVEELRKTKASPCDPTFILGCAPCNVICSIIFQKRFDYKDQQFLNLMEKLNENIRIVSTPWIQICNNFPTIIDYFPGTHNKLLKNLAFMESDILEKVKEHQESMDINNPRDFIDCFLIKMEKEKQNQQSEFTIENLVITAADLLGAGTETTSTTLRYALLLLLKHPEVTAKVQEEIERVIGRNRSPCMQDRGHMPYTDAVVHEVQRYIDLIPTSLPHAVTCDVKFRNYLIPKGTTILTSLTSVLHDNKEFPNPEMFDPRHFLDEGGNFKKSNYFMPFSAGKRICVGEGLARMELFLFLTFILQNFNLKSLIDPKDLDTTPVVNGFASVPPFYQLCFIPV
Cytochrome P450 3A4 (Homo sapiens), sequence (P08684 whole entry, looked up): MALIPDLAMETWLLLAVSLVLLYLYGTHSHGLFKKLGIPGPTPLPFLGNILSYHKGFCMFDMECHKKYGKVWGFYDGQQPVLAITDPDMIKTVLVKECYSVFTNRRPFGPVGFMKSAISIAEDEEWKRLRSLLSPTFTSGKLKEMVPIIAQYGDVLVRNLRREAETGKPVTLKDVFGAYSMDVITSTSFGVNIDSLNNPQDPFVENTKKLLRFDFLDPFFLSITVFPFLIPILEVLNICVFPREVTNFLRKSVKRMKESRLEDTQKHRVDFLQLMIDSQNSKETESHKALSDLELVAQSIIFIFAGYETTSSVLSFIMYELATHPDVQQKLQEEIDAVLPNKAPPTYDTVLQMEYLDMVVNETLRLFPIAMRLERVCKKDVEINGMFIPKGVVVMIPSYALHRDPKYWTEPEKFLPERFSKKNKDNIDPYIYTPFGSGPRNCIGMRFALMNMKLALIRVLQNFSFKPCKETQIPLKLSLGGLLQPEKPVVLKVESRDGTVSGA

CS(=O)(=O)OCCCCOS(C)(=O)=O
inactive: all assays above

From PubChem BioAssay (EPA / NIEHS)
